According to PubChem BioAssay (Tox21):
Several values for one entry are separate records, joined by “and”; a condition that tells them apart may be missing. Equal entries are not always repeated. Results filed as inconclusive are left out. Activity calls are given as the source filed them. Unless noted, calls follow the shape of the dose curve; as a rule, active = well fitted curve in the direction sought with a large enough effect in the repeat runs; inconclusive = weak or mixed curves; inactive = no such curve, though single readings can be large; an effect the other way counts as inactive or inconclusive.

Legend:
[1] = qHTS assay for small molecules that induce genotoxicity in human embryonic kidney cells expressing luciferase-tagged ATAD5 (AID 651632); also: nearly all actives have a fitted effect of over 15% in size; also: potency is read from the fitted curve at half-maximal effect
Summary of the method: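 Test compounds were delivered by pin tool onto HEK293T reporter cells (2,000/well) expressing ATAD5 fused to luciferase. After 16 hr at 37C, 5% CO2, Amplite was added for 30 min at room temperature and luminescence was measured.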

[2] = qHTS assay for small molecule agonists of the p53 signaling pathway - cell viability (AID 651633; calls by dose curve; also: nearly all actives have a fitted effect of over 30% in size; also: potency is read from the fitted curve at half-maximal effect)
Summary of the method: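 p53RE-bla cells were treated with compound for 16 hours at 37 C. Cytotoxicity was then measured as CellTiter-Glo luminescence after 30 min at room temperature.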

[3] = qHTS assay for small molecules that induce genotoxicity in human embryonic kidney cells expressing luciferase-tagged ATAD5 - cell viability (AID 651634; calls by dose curve; also: nearly all actives have a fitted effect of over 25% in size; also: potency is read from the fitted curve at half-maximal effect)
Summary of the method: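 Quantitative high-throughput format. HEK293T cells expressing ATAD5 fused to luciferase were plated at 2,000 cells/well and treated 15.5 hr with compound versus DMSO. Viability was determined by fluorescent live-cell protease substrate, 30 min at 37C.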

[4] = qHTS assay for small molecule disruptors of the mitochondrial membrane potential (AID 720635); also: potency is read from the fitted curve at half-maximal effect
Summary of the method: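 HepG2 cells exposed to compound 1 hr at 37C, then Mito-MPS dye 30 min. Ratio read of aggregate (540/590 nm) versus monomer (490/535 nm) fluorescence.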

[5] = qHTS assay to test for compound auto fluorescence at 590 nm (red) in HepG2 cells (AID 720674)
Summary of the method: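 Fluorescence at 590 nm emission following 540 nm excitation was recorded from HepG2 wells one hour after compound transfer, with DMSO-only wells as vehicle and Rose Bengal sodium equivalency as the scale.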

[6] = qHTS assay to test for compound auto fluorescence at 535 nm (green) in HepG2 cells (AID 720675)
[7] = qHTS assay to test for compound auto fluorescence at 460 nm (blue) in HEK293 cells (AID 720678); also: potency is read from the fitted curve at half-maximal effect
Summary of the method: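 HEK293, 2,000 cells/well, 10% dialyzed FBS; attach 4-5 hr 37C; pin compound or DMSO; o/n 37C/5% CO2; fluorescence 405/460 nm; triamterene-equivalent units.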

[8] = qHTS assay to test for compound auto fluorescence at 590 nm (red) in HEK293 cells (AID 720679)
Summary of the method: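 Intensity at 540nm excitation and 590nm emission is reported as Rose Bengal sodium-equivalent autofluorescence. Measurements followed overnight exposure (37C, 5% CO2) of HEK293 cells, 2,000 per well, to 23 nL compound.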

[9] = qHTS assay for small molecule disruptors of the mitochondrial membrane potential - cell viability (AID 720634; calls by dose curve; also: nearly all actives have a fitted effect of over 20% in size; also: potency is read from the fitted curve at half-maximal effect)
Summary of the method: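 Same-well counter-screen: following the MMP dye addition, CellTiter-Glo was added to 1 hr compound-treated HepG2 cells and luminescence read after 30 min at room temperature.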
% is scaled to controls: 0 for no effect and ±100 for the full control effect; tags tell the direction and shape of the fitted curve or compound fluorescence and quenching.

CC1(C)CN=C(NN=C(/C=C/c2ccc(C(F)(F)F)cc2)/C=C/c2ccc(C(F)(F)F)cc2)NC1
active: Potency [2] 27.3 µM | Potency [3] 48.6 µM | Potency [4] 17.2 µM
inactive: Potency [1] | outcome [5] | outcome [6] | Potency [7] | outcome [8]

C=CC(=O)OCC(COC(=O)C=C)(COC(=O)C=C)COC(=O)C=C
active: Potency [1] 5.45 µM | Potency [2] 6.86 µM | Potency [3] 12.2 µM
inactive: Potency [9] | outcome [5] | outcome [6] | outcome [8]

CS(=O)(=O)c1ccc(C(=O)C2C(=O)CCCC2=O)c([N+](=O)[O-])c1
active: Potency [4] 6.98 µM
inactive: Potency [1] | Potency [2] | Potency [3] | Potency [9] | outcome [5] | outcome [6] | Potency [7] | outcome [8]

O=[N+]([O-])c1cc([N+](=O)[O-])c2ccccc2c1
inactive: Potency [1] | Potency [2] | Potency [3] | outcome [5] | outcome [6] | Potency [7] | outcome [8]
active: Potency [4] 10.9 µM

C[C@]12CC[C@H]3[C@@H](CCC4=CC(=O)CC[C@@]43C)[C@@H]1CC[C@@H]2O
inactive: Potency [1] | Potency [2] | Potency [3] | Potency [9] | outcome [5] | outcome [6] | Potency [7] | outcome [8]

CCC[CH2][Sn]([CH2]CCC)([CH2]CCC)[O]C(=O)c1ccccc1
active: Potency [2] 0.611 µM | Potency [3] 1.22 µM | Potency [9] 2.17 µM | Potency [4] 0.077 µM
inactive: Potency [1] | outcome [5] | outcome [6] | Potency [7] | outcome [8]

Nc1ccc(Sc2ccc(N)cc2)cc1
inactive: Potency [1] | Potency [2] | Potency [3] | Potency [9] | outcome [5] | outcome [6] | Potency [7] | outcome [8]

c1ccc2c(c1)[nH]c1cnccc12
inactive: Potency [1] | Potency [2] | Potency [3] | Potency [9] | Potency [4] | outcome [5] | outcome [6] | outcome [8]

Cc1c(Cl)c(=O)oc2cc(OP(=O)(OCCCl)OCCCl)ccc12
inactive: Potency [1] | Potency [2] | Potency [3] | Potency [9] | outcome [5] | outcome [6] | outcome [8]
active: Potency [7] 12.6 µM [fluorescent]

CC(C)CC(C)(c1ccc(O)cc1)c1ccc(O)cc1
inactive: Potency [1] | Potency [3] | outcome [5] | outcome [6] | outcome [8]
active: Potency [2] 68.7 µM and 61.1 µM | Potency [9] 34.4 µM and 27.3 µM | Potency [4] 6.87 µM and 6.86 µM

CCOc1cc(C(C)(C)C)ccc1C1COC(c2c(F)cccc2F)=N1 (centres undefined)
inactive: Potency [1] | Potency [3] | outcome [5] | outcome [6] | Potency [7] | outcome [8]
active: Potency [2] 41.6 µM | Potency [9] 29.5 µM | Potency [4] 16.6 µM

CCOCCOC(C)=O
inactive: Potency [1] | Potency [2] | Potency [3] | Potency [9] | outcome [5] | outcome [6] | Potency [7] | outcome [8]

CC(=O)C(Cl)(Cl)Cl
inactive: Potency [1] | Potency [2] | outcome [5] | outcome [6] | Potency [7] | outcome [8]
active: Potency [3] 13.2 µM | Potency [9] 0.209 µM | Potency [4] 0.743 µM

CC(C)(C)c1cc([N+](=O)[O-])cc(C(C)(C)C)c1O
active: Potency [2] 48.6 µM | Potency [3] 13.7 µM | Potency [4] 0.122 µM
inactive: Potency [1] | outcome [5] | outcome [6] | Potency [7] | outcome [8]

O=[N+]([O-])c1ccc2ccc3cccc4ccc1c2c34
active: Potency [1] 48.5 µM | Potency [4] 1.22 µM
inactive: Potency [2] | Potency [3] | Potency [9] | outcome [5] | outcome [6] | Potency [7] | outcome [8]

C[C@@H]1O[C@@H](O[C@@H]2C=C3CC[C@@H]4[C@H](CC[C@]5(C)[C@@H](c6ccc(=O)oc6)CC[C@]45O)[C@@]3(C)CC2)[C@H](O)[C@H](O)[C@H]1O
active: Potency [2] 0.0072 µM | Potency [3] 0.0227 µM | Potency [4] 0.0639 µM
inactive: Potency [1] | Potency [9] | fluorescence, relative to Rose Bengal [5] 0.222% [at 18.6 µM] | fluorescence, % of fluorescein control [6] -0.0054% [at 18.6 µM] | fluorescence, % of fluorescent control [8] -0.104% [at 18.6 µM]

O=C(NC(=O)c1c(F)cccc1F)Nc1cc(Cl)c(OC(F)(F)C(F)F)c(Cl)c1
inactive: Potency [1] | Potency [2] | Potency [3] | Potency [9] | outcome [5] | outcome [6] | Potency [7] | outcome [8]
active: Potency [4] 19.3 µM

N#CCCSCCC#N
inactive: Potency [1] | Potency [2] | Potency [3] | Potency [9] | Potency [4] | outcome [5] | outcome [6] | Potency [7] | outcome [8]

CC(C)(O)c1cnn2c(-c3ccc(F)c(-c4c(F)cccc4C#N)c3)cnc2n1
inactive: Potency [1] | Potency [2] | Potency [3] | outcome [5] | outcome [6] | Potency [7] | outcome [8]
active: Potency [4] 19.3 µM

ClC1=C(Cl)C2(Cl)C3C(Cl)C(Cl)CC3C1(Cl)C2(Cl)Cl (centres undefined)
inactive: Potency [1] | Potency [3] | Potency [9] | outcome [5] | outcome [6] | outcome [8]
active: Potency [2] 54.3 µM and 61.1 µM | Potency [4] 7.67 µM and 13.7 µM

O=C(CBr)c1ccc(O)cc1
inactive: Potency [1] | Potency [2] | Potency [3] | Potency [9] | outcome [5] | outcome [6] | Potency [7] | outcome [8]

O=C1c2ccccc2C(=O)C1C(=O)C(c1ccccc1)c1ccc(Cl)cc1 (centres undefined)
active: Potency [2] 24.3 µM | Potency [3] 3.06 µM | Potency [9] 61.1 µM | Potency [4] 0.386 µM
inactive: Potency [1] | outcome [5] | outcome [6] | Potency [7] | outcome [8]

COC12CC[C@@]3(C[C@@H]1C(C)(O)C(C)(C)C)[C@H]1Cc4ccc(O)c5c4[C@@]3(CCN1CC1CC1)[C@H]2O5 (some centres undefined)
active: Potency [2] 54.1 µM | Potency [3] 60.7 µM | Potency [9] 54.1 µM | Potency [4] 19.2 µM
inactive: Potency [1] | outcome [5] | outcome [6] | Potency [7] | outcome [8]

CN(C)C1CSSSC1
inactive: Potency [1] | Potency [2] | Potency [3] | Potency [9] | outcome [5] | outcome [6] | Potency [7] | outcome [8]

CC(C)(C)c1ccc(CSc2cnn(C(C)(C)C)c(=O)c2Cl)cc1
inactive: Potency [1] | Potency [2] | Potency [3] | outcome [5] | outcome [6] | outcome [8]
active: Potency [9] 24.3 µM | Potency [4] 7.7 µM

Oc1c(Br)c(Br)c(Br)c(Br)c1Br
active: Potency [2] 17.3 µM | Potency [4] 2.45 µM
inactive: Potency [1] | Potency [9] | outcome [5] | outcome [6] | Potency [7] | outcome [8]

C[C@@H]1O[C@@H](O[C@H]2C[C@@H](O)[C@]3(CO)[C@H]4[C@H](O)C[C@]5(C)[C@@H](C6=CC(=O)OC6)CC[C@]5(O)[C@@H]4CC[C@]3(O)C2)[C@H](O)[C@H](O)[C@H]1O
inactive: Potency [1] | outcome [5] | outcome [6] | Potency [7] | outcome [8]
active: Potency [2] 33.5 nM and 53.1 nM and 20.6 nM | Potency [3] 59.6 nM and 37.6 nM and 32.6 nM

COc1ccc(OC)c(CC(C)N)c1 (centres undefined)
inactive: Potency [1] | Potency [3] | Potency [9] | Potency [4] | outcome [5] | outcome [6] | Potency [7] | outcome [8]

CCOP(=S)(OCC)OC(Cl)C(Cl)(Cl)Cl (centres undefined)
inactive: Potency [1] | Potency [3] | outcome [5] | outcome [6] | Potency [7] | outcome [8]
active: Potency [4] 61.1 µM

CCCCCCCCCCCCCCCC[N+](C)(C)C
active: Potency [4] 13.3 µM and 10.5 µM and 27.3 µM
inactive: Potency [1] | Potency [3] | Potency [9] | outcome [5] | outcome [6] | outcome [8]

O=[N+]([O-])c1c2ccccc2cc2ccccc12
inactive: Potency [1] | Potency [2] | Potency [3] | outcome [5] | outcome [6] | outcome [8]
active: Potency [4] 8.53 µM

Clc1ccc(CO/N=C(\Cn2ccnc2)c2ccc(Cl)cc2Cl)c(Cl)c1
inactive: Potency [1] | Potency [9] | outcome [5] | outcome [6] | Potency [7] | outcome [8]
active: Potency [2] 26.6 µM

C[C@]12Cc3nonc3C[C@@H]1CC[C@@H]1[C@@H]2CC[C@@]2(C)[C@H]1CC[C@]2(C)O
inactive: Potency [1] | outcome [5] | outcome [6] | outcome [8]
active: Potency [2] 29.8 µM
